This is part of a sample that, as a whole, favours compounds with a hit. Of some 83,000 tested, about 20% had one in any assay.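 Plates (96-well) were seeded with cells, treated with compound at one concentration, and incubated for 48 hours before percent growth was determined.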 A number with no mark means an inactive call. Calls of active or inactive are those of the source.

The assay deals with BT-549 breast. The experiment in a line: NCI-60 one-dose screen, 48 h (100 = growth as untreated, 0 = no growth, -100 = all killed). To be noted: 10 µM. As to the method: Growth inhibition of the BT-549 human tumor cell line is measured as a screen for anti-cancer activity. Cells are grown in 96 well plates and exposed to the test compound for 48 hours. Compounds are tested at a single concentration, which is 10^-5 M for most compounds. The reported endpoint is percent growth (GI% or GIPRCNT), where numbers from 0 - 100% represent growth inhibition, and numbers from -100% - 0 represent cell death. For example, a value of 40 represents 60% growth inhibition. A value of 0 means no net growth occurred over the course of the experiment. A value of -40 indicates 40% of cells at the beginning of the experiment died by the end of the experiment. A value of -100 means all cells are dead at the end of the experiment.
NCI-60 Human Tumor Cell Lines Screen was performed using the standard one-dose NCI protocol, which is described in more detail at https://dtp.cancer.gov/discovery_development/nci-60/default.htm.
Compounds with GIPRCNT values below 10 were considered active. Activity score was based on GIPRCNT using the following formula: […]
Score is 0 for GIPRCNT values of 100 or above, 50 for GIPRCNT values of 0, and 100 for GIPRCNT values of -100.
Consider `Nc1cc(Br)c(-c2nn3c(CCC(=O)c4nc5ccccc5[nH]4)nnc3s2)c(Br)c1`, for which the growth is 105%.

As to `C/C(=N\O)c1ccc(NC(=O)CSc2nnc(-c3ccccc3)n2-c2ccccc2)cc1`, the growth is 20.9%.

Consider `CC(=O)Oc1cc(OC(C)=O)c2ccccc2c1OC(C)=O`, for which the growth is 92.4%.

As to `COc1ccc(-c2onc(N)c2-c2cc(OC)c3c(c2)OCO3)cc1`, the growth was 42.6%.

As for `CC(C)c1ccc(C(C)C(=O)N(CC2=C(C(C)c3ccccn3)c3ccccc3C2)C(C)C)cc1` (stereo not given), the growth was 69.6%.

Regarding `O=S(=O)(Oc1ccc(-c2ccc3sccc3c2)cc1)c1ccc(F)cc1`, the growth was 102%.

With `O=C(CSc1nccc(Nc2cccc3ccccc23)n1)c1ccc(Cl)cc1`, the growth is 102%.

Regarding `CC(=O)COc1ccc(Cl)cc1Cl`, the growth is 111%.

For the compound `CC(C)=CCC/C(C)=C/CC/C(C)=C/CC/C=C(\C)CC/C=C(\C)CCC(=O)Nc1ccn(C2OC(CO)C(O)C2(F)F)c(=O)n1` (stereo not given), the growth was 18.3%.

For the compound `NS(=O)(=O)Oc1ccc(-c2ccc3sccc3c2)cc1`, the growth was 91.1%.

As to `C[C@@H](C[C@H](CCO)c1ccccc1)c1ccc2ccccc2c1`, the growth is -86.1% (active).

Consider `Cc1cn(-c2cc(F)cc(NC(=O)c3ccc(C)c(Nc4nccc(-c5cccnc5)n4)c3)c2)cn1`, for which the growth was -27.3% (active).

Take `O=C(COc1cccc(/C=C2\CSc3ccccc3C2=O)c1)c1ccc(Cl)cc1`: the growth was -77.5% (active).

As to `CN(C)CCOc1ccc(-c2nc3sccn3c2-c2ccnc(S(C)(=O)=O)n2)cc1`, the growth is 118%.

As to `CCN(CCCNc1cc2c(c(N)c1S(=O)(=O)O)C(=O)c1ccccc1C2=O)c1ccccc1`, the growth is 89.2%.

Regarding `CCOC(=O)CSc1nc(-c2cc(OC)ccc2OC)cc(-c2ccc(OC)cc2)c1C#N`, the growth was 86%.

For `O=C(c1ccccc1)N(C(=O)c1ccccc1)N1CCCC1`, the growth was 105%.

In the case of `CN(C)c1nc(N)c2nccnc2n1`, the growth is 104%.

With `CS(=O)(=O)c1nccc(-c2c(-c3ccc(OCCc4ccccc4)cc3)nc3sccn23)n1`, the growth is 110%.

As to `COc1ccc2c(c1)C(=O)/C(=C/c1cccc(OCC(=O)c3ccc([N+](=O)[O-])cc3)c1)CO2`, the growth is -34.5% (active).

For `IC(I)I`, the growth was 103%.

In the case of `CCn1cc(C(=O)O)c(=O)c2cc(F)c(N3CCNCC3)cc21`, the growth was 110%.

As for `O=C(Nc1ccc(F)cc1)c1cc2ccccc2cc1O`, the growth is 72.4%.

Take `COc1ccc(-c2cc(-c3ccc(Cl)cc3)nc(SCCCC(=O)NO)n2)cc1OC`: the growth was 30.4%.

`Nc1nc(N)c(N)c(Nc2ccc(CCO)cc2)n1`: the growth was 99.9%.

Turning to `CC1(C)N=C(N)N=C(N)N1c1cccc(C#N)c1`, the growth is 81.6%.

Take `COc1cc(C)ccc1Oc1nc(Nc2ccc(N3CCOCC3)cc2)ncc1NC(=O)Nc1cc(C(F)(F)F)cc(C(F)(F)F)c1`: the growth is 78.3%.

`O=C(CN1CCN(C(=O)c2ccccc2)CC1)Nc1ccccc1SCc1ccccc1`: the growth was 68.1%.

Turning to `Cc1cc(NC(=O)c2ccc(C)c(Nc3nccc(-c4cccnc4)n3)c2)cc(-n2cnc(C)c2)c1`, the growth is 41.1%.

Regarding `Cc1cc(Cl)ccc1Nc1nc(C(F)(F)F)ccc1C(=O)N/N=C/c1c(Cl)cccc1Cl`, the growth was -15% (active).

As to `CS(=O)(=O)c1nccc(-c2c(-c3cccc(O)c3)nc3sccn23)n1`, the growth was 113%.

Take `Cc1cc(SCc2ccccc2)nc(N)n1`: the growth is 89.3%.

Take `O[C@@H]1CO[C@H]2[C@@H]1OC[C@@H]2O`: the growth was 112%.

`COc1ccc(-c2nn(-c3cccc(Cl)c3)cc2-c2c(C#N)c(=O)n3[nH]c(-c4ccccc4)nc3c2C#N)cc1`: the growth was 84.4%.

As to `O=C(Nc1cc(Cl)cc2c1-c1ccc(Cl)cc1C2O)C(Cl)Cl` (stereo not given), the growth is 95.3%.

Turning to `COc1cc(-c2nn(-c3cccc(NC(=O)CCN4CCN(c5ccccc5)CC4)c3)cc2-c2ccncc2)ccc1Cl`, the growth was 12.6%.

Consider `COc1ccc(/C(C#N)=C/c2cccc(OC)c2OC)cc1`, for which the growth is 78.1%.

As to `Clc1ccc(Cc2ccncc2)cc1`, the growth is 99.9%.

As to `CN1CCN(c2cc3c(cc2F)c(=O)c(C(=O)O)cn3-c2ccc(F)cc2)CC1`, the growth was 92.4%.

In the case of `COc1cc2cc(Oc3ccc(NC(=O)Nc4cccc(C(F)(F)F)c4)cc3)c(C)nc2cc1OC`, the growth was -8.13% (active).
